# Reference: PubChem BioAssay
# Calls of active or inactive are those of the source.
# Key:
# Albumin (Bos taurus) = Albumin (Bos taurus) (UniProt P02769); assay: compounds binding labelled BSA control protein – biochemical, small-molecule microarray, Alexa647 label, 635/667 nm fluorescence, artefact control for SMM control protein annotation, profiling panel (AID 1118); conditions: BSA-A647 binding, fluorescence 635 nm, higher = more signal;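 also: score merges 667 nm emission intensity and signal-to-noise per printed compound spot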
# [1] = probe aXIP binding to arrayed compounds – biochemical, NeuroSMM set, 635/667 nm fluorescence, primary screen (AID 1119); conditions: small-molecule microarray, higher = more signal, called active from +8 up or from −8 down;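 also: probe is the protein aXip251-270 applied at 1 µg/mL to compound-printed slides; binding of probe to printed compounds measured as 667 nm fluorescence plus signal to noise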
# [2] = probe aNOTCH3 binding on compound microarray – biochemical, small-molecule microarray, 635/667 nm fluorescence, primary screen (AID 1120); conditions: higher = more signal;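 also: probe is a biotin-tagged antibody raised against NOTCH3 rather than NOTCH3 protein; score merges spot fluorescence near 667 nm with spot signal to noise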
# [3] = probe aNOTCH2 binding on compound microarray – biochemical, small-molecule microarray, 635/667 nm fluorescence, primary screen (AID 1121); conditions: higher = more signal;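 also: score merges feature fluorescence read at 667 nm with its signal to noise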
# [4] = biological target: Carbonic anhydrase 2 (Homo sapiens) (UniProt P00918); assay: compounds binding carbonic anhydrase 2 – biochemical, small-molecule microarray, Alexa647-labelled CAII, profiling panel (AID 1122); conditions: CAII-A647 binding fluorescence, higher = more signal
# [5] = COS7 lysate on small-molecule microarray, probe aHis, 635 nm (AID 1123); conditions: COS7 cell lysate, fluorescence, higher = more signal;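 also: z-score combines 667nm fluorescence intensity with signal-to-noise per printed compound spot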
# [6] = probe aLAP1 signal on lysate-treated microarray – cell lysate, small-molecule microarray, COS7 lysate, primary screen (AID 1124); conditions: probe aLAP1, fluorescence, higher = more signal;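 also: lysate comes from COS7 cells expressing LAP1 and is applied at 0.3 µg/mL; score merges spot fluorescence near 667 nm with signal-to-noise over triplicate slides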
# Sam68 (KHDRBS1) = assay: compounds binding KHDRBS1 protein – biochemical, small-molecule microarray, 635 nm fluorescence, primary screen (AID 1125); conditions: higher = more signal;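 also: score merges 667 nm channel intensity with signal to noise over triplicate slides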
# [7] = system: Chordin-like protein 2 (CHRDL2); assay: compounds binding chordin-like 2 – biochemical, small-molecule microarray, 635 nm fluorescence, primary screen (AID 1126); conditions: fluorescence 635 nm, higher = more signal;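 also: printed compound slides probed with Chrdl2 protein at 4 µg/mL for 1 h at 4 C; score merges 667 nm emission intensity with signal to noise over three replicate slides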
# [8] = biological target: Concanavalin-A (Canavalia ensiformis) (UniProt P02866); assay: compounds binding concanavalin A lectin – biochemical, small-molecule microarray, Alexa647 label, 635 nm, artefact control for SMM control protein annotation, primary screen (AID 1127); conditions: ConA-A647 binding fluorescence, higher = more signal;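 also: z combines 667 nm emission intensity with signal-to-noise across three replicate slides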
# Chain of Concanavalin-A (Canavalia ensiformis) (P02866 whole entry, looked up): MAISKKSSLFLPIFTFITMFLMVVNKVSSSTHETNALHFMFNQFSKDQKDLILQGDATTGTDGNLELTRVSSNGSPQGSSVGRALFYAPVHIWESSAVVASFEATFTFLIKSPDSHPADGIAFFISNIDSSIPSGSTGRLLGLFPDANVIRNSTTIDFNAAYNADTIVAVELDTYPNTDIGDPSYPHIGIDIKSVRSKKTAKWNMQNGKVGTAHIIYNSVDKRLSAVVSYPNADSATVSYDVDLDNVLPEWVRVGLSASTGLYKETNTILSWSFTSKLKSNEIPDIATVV
# Chain of Albumin (Bos taurus) (P02769 whole entry, looked up): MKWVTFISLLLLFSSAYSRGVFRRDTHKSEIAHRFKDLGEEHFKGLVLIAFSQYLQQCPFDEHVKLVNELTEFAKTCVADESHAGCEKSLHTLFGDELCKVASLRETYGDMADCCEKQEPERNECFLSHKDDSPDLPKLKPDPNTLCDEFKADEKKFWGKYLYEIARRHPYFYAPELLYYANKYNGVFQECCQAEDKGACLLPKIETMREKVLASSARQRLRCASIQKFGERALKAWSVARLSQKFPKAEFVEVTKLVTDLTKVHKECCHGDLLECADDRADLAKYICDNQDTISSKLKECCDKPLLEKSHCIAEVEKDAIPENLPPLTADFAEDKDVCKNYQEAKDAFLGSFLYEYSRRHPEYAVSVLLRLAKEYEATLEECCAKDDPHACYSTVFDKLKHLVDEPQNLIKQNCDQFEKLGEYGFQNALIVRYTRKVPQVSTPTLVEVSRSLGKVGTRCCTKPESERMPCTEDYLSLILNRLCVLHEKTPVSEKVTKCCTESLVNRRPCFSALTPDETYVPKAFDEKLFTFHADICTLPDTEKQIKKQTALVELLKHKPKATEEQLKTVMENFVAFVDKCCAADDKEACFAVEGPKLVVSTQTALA
SMILES,composite z-score (Albumin (Bos taurus)),composite Z-score [1],composite z-score [2],composite z-score [3],composite z-score [4],composite z-score [5],composite z-score [6],composite z-score (Sam68 (KHDRBS1)),composite z-score [7],composite z-score [8]
COC(=O)C(CC#Cc1ccc2c(c1)[C@]1(C(=O)N2)[C@H](C(=O)Nc2nc3ccccc3s2)[C@H]2C(=O)O[C@H](c3ccccc3)[C@H](c3ccccc3)N2[C@@H]1c1ccccc1OCCO)C(=O)OC,0.987,-0.323 (inactive),0.116,-0.0859,0.663,1.69,0.636,1.3,-0.154,1.14
Cc1ccc(S[C@]2(C(=O)NCCCN(C)C)CC(=O)N(Cc3cc(C(F)(F)F)cc(C(F)(F)F)c3)[C@@H]2c2ccc(CO)cc2I)cc1,-0.39,-0.86 (inactive),0.462,-0.0492,0.773,0.961,0.135,0.375,-0.395,-1.79
CCC[C@@H]1C[C@@]1(CCC)[C@@H](NS(=O)(=O)c1cccc2cccnc12)c1ccc(Cl)cc1,0.659,-0.421 (inactive),0.0496,-0.106,0.457,1.81,-0.119,0.403,-0.955,0.492
C=CCNC(=O)[C@H]1[C@@H]2C(=O)O[C@@H](c3ccccc3)[C@@H](c3ccccc3)N2[C@@H](c2ccccc2OCCO)[C@]12C(=O)Nc1ccc(C#CCCO)cc12,-0.066,0.313 (inactive),-0.214,-0.137,0.423,1.06,0.0894,-0.0891,-0.0022,0.801
CCC[C@@H]1C[C@@]1(CCC)[C@@H](NC(=O)c1ccccc1)c1cccc(Cl)c1,0.941,0.432 (inactive),1.38,0.808,0.326,2.63,0.245,1.33,0.0667,0.954
C=C(CCCC)/C(=C/C[C@H](OC(=O)c1ccncc1)c1ccccc1OCCO)c1cnc2ccccc2c1,0.0803,-0.153 (inactive),0.0259,-0.182,0.862,1.25,0.406,1.16,0.66,1.14
O=C1N[C@@H](Cc2ccccc2)C(=O)N2[C@@H]1C[C@@H](C(=O)O)[C@H]2c1cccc(OCCO)c1,0.0429,0.108 (inactive),-0.0362,-0.124,0.733,0.514,0.256,1.22,0.992,0.311
COCCOC(=O)N1C(=O)[C@@]2(c3cc(C#CCC(C(=O)OC)C(=O)OC)ccc31)[C@H](c1ccccc1OCCO)N1[C@H](c3ccccc3)[C@H](c3ccccc3)OC(=O)[C@H]1[C@@H]2C(=O)NC[C@H](O)c1ccccc1,-0.841,0.577 (inactive),0.164,0.0568,0.483,1.47,0.412,1.3,0.972,1.16
C=CCOC(=O)[C@H]1[C@@H]2C(=O)O[C@@H](c3ccccc3)[C@@H](c3ccccc3)N2[C@@H](c2ccc(OCCOC(=O)[C@@H]3C[C@@H]4C(=O)N[C@@H](CC(C)C)C(=O)N4[C@@H]3c3ccc(O)cc3)cc2)[C@]12C(=O)Nc1ccccc12,0.481,0.183 (inactive),0.058,-0.0631,0.592,2.62,0.545,1.29,1.25,1.15
COc1cc2c(cc1OC)CN(C(=O)[C@@H]1[C@H]3C(=O)O[C@H](c4ccccc4)[C@H](c4ccccc4)N3[C@H](c3ccccc3OCCO)[C@@]13C(=O)Nc1ccc(C#CCCO)cc13)CC2,0.641,0.252 (inactive),0.0556,-0.0878,0.402,1.88,0.681,1.29,0.352,1.14
CN1C(=O)C2C=CC(C(O)C#Cc3ccccc3)N(N3CCCCC3)C2C1=O (stereo not given),0.268,1.04 (inactive),1.15,0.519,0.798,0.19,1.3,-0.156,0.111,0.82
